High-throughput results deposited in PubChem BioAssay by National Center for Advancing Translational Sciences (NCATS).
This is a sample that favours compounds with a hit; in the whole collection about 7.9% have one here.
KB-V1 cytotox: KB-V1 MDR subline cytotoxicity | actives 3.4% (n = 400,000) | Potency, µM (highest dose often 46.1 µM), usual class: cytotoxic | KB-V1 MDR cells viability, CellTiter-Glo, 72 h; further: on the % scale 0 is the no-effect control and ±100 the full control effect; nearly all actives have a fitted effect of over 60% in size
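Following 72 h at 37 degrees C with compound, KB-V1 cell viability was read by CellTiter-Glo luminescence, medium being phenol-red-free DMEM plus 10% FBS; concentration-response parameters came from normalized, curve-fitted qHTS data.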
MCF10A rereplic: DNA re-replication induction in MCF 10a cells; actives 2.9% (n = 350,000); Potency, µM (titrated, usually from 46.1 µM), inactives show at the top dose activity, positive = re-replication, hits mostly activators; AID 624296; MCF 10A DNA re-replication, Hoechst nuclear intensity, 48 h; further: % of control where 0% means no effect; nearly all actives have a fitted effect of over 50% in size
HT1080-NT tox: kills 2HG-producing HT-1080-NT fibrosarcoma cells. actives 1.6% (n = 360,000). HT-1080-NT fibrosarcoma viability, CellTiter-Glo ATP luminescence, 48 h. Potency, µM (doses to about 46.1 µM), for inactives: at the top dose activity, negative = less viability, most hits filed as cytotoxic;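 further: NT is the 2HG producing partner of a matched IDH1 knockdown line; 0% = DMSO-treated cells and -100% = media-only wells without cells; nearly all actives have a fitted effect of over 55% in size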
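Luminescent CellTiter-Glo readout after 48 hours of compound exposure at 37 degrees C defined viability of HT-1080-NT cells. Activity was normalized to DMSO wells and cell-free media wells; concentration-response curves were fitted and assigned curve classes.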
KB-3-1 tox: KB-3-1 parental cell cytotoxicity. KB-3-1 viability, CellTiter-Glo ATP luminescence, 72 h. Potency, µM (doses to about 46.1 µM), usual class: cytotoxic. actives 1.4% (n = 400,000). AID 1347075; further: on the % scale 0 is the no-effect control and ±100 the full control effect; nearly all actives have a fitted effect of over 60% in size
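Cells are dispensed, compounds pinned in, plates held at 37 °C for 72 h, then CellTiter-Glo is added and luminescence read after 10 minutes. Cell line: parental KB-3-1 in phenol-red-free DMEM, 10% FBS.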
HT1080 IDH1KD tx: toxicity to HT-1080 IDH1 knockdown cells (counter line) | actives 2% (n = 360,000) | HT-1080 IDH1 knockdown viability, ATP luminescence, 48 h | Potency, µM (top dose mostly 46.1 µM), inactives show top-dose activity, negative = toxicity, actives largely listed as cytotoxic;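 further: 0% = DMSO wells and -100% = cell-free medium wells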
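Cytotoxicity counter-line: IDH1KD HT-1080, 48 h, CellTiter-Glo. Curves classed by r2, magnitude and activity.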
SW480 rereplic: induces DNA re-replication in SW480 colon adenocarcinoma cells | SW480 DNA re-replication, Hoechst DNA content imaging, 48 h | Potency, µM (highest dose often 46.1 µM), for the others: top-dose re-replication activation, most hits filed as activators | actives 1.8% (n = 340,000); further: % of control where 0% means no effect; nearly all actives have a fitted effect of over 55% in size
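Image-based read-out: total Hoechst fluorescence of nuclei (405 nm excitation, 500-530 nm emission), with hits raising the fraction of high-intensity nuclei. SW480 colon cells incubated 48 hr with compounds at 37 C.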
* hit, by the source's call; i = inactive; ? = inconclusive; nt = no result shown; ! = a repeat was not active; [ ] = dose if it differs, or a comment. The call rests on the fitted dose curve; in most records, active means well fitted curve in the direction sought with a large enough effect; inconclusive means small, poorly fitted or top-dose-only effect, or another doubt; inactive means no such curve, though single readings can be large; an effect the other way counts as inactive or inconclusive. Potency means the concentration at half of the fitted maximal effect.

SMILES	KB-V1 cytotox	MCF10A rereplic	HT1080-NT tox	KB-3-1 tox	HT1080 IDH1KD tx	SW480 rereplic
Cc1nc(N)nc(Nc2ccc(Cl)cc2)c1Br	21µM*	0%	?	?	?	-1%
CN(C)S(=O)(=O)N1CCC(Oc2ccc(C(=O)N3CCCCCCC3)cc2)CC1	10µM*	23%	-4%	?	-4%	-2%
CCOC(=O)COc1ccc2c(C#N)c3ccccn3c2c1	i	21µM*	12%	i	-1%	?
CCn1c(C)c(C(C)=O)c(N2CCN(c3ccc(F)cc3)CC2)nc1=S	i	14%	14%	i	9%	-5%[9.22 µM]
Cc1ccccc1NC(=O)Cn1nc(-c2ccc(Cl)s2)ccc1=O	i	13%	-2%	i	-1%	0%
COc1nc(N2CCOCC2)nc(-n2cccc2)n1	?	21%	-2%	i	-23%	?
COc1cccc(N2CCN(C(=O)c3ccc(CS(=O)c4ccc(Cl)cc4)o3)CC2)c1 (stereo unspecified)	?	?	?	8.2µM*	1.8µM*	?
COC(=O)CC1=C(C(=O)OC)C(c2cccs2)C(C#N)=C(N)O1 (stereo unspecified)	i	-2%	9%	i	11%	0%
c1ccc2c(c1)[nH]c1c(N3CCCC3)ncnc12	?	4%	-12%	i	-11%	-5%
O=C(NC(Cc1ccccc1)c1ccc2c(c1)OCCCO2)c1ccccc1F (stereo unspecified)	16µM*	4%	2%	i	-21%	2%
O=C1C2C(c3ccccc3)=NN(c3ccccc3)C2C(=O)N1c1ccccc1 (stereo unspecified)	i	?	20%	i	12%	1%
Cc1ccc(-c2nc3sc(C#N)c(N)n3c(=O)c2C#N)cc1	i	-1%	2%	i	4%	-8%
COc1ccc(-n2c(SCC(=O)N3CCc4ccccc43)nc3c([nH]c4ccccc43)c2=O)cc1	?	nt	nt	i	nt	nt
COc1ccc(Cl)cc1S(=O)(=O)N1CCCC(C(=O)NCc2ccncc2)C1 (stereo unspecified)	nt	1%	1%	nt	-3%	1%
CCC(C)Sc1cccc(-c2nc3ccc(C)cn3c2NCc2ccccc2)c1 (stereo unspecified)	18µM*!	12µM*	?	?	?	?
CNC(=O)c1[nH]cnc1C(=O)N[C@@H](Cc1ccccc1)C(=O)OC(C)(C)C	i	-4%	9%	i	13%	-3%
COC(=O)c1cnn(-c2nc(OC)cc(OC)n2)c1C	16µM*	-2%	-3%	i	2%	-14%
CC(C)CCNC(=O)CCCOc1cc(=O)n(C)c2ccccc12	13µM*	?	10%	i	13%	-6%
O=C(CSc1ccc(Cl)cc1)Nc1cccc(-c2nc3ccccc3[nH]2)c1	i	18µM*	-26%	i	?	-193%
CCOc1ccc(/C=C/C(O)=C2/C(=O)NC3(C)CC2c2ccccc2O3)cc1OC (stereo unspecified)	?	8.2µM*	-24%	?	?	9.2µM*
O=C(CCC(=O)Nc1ccc(F)cc1)N/N=C/c1ccc(O)cc1O	i	38%	-13%	i	-18%	9.2µM*
CC1(C)CC(=O)C=C(C#CC2(O)CCCCC2)C1	16µM*	nt	5.2µM*	23µM*	13µM*	nt
CCOC(=O)c1c(NC(=O)CSc2cn(CCNC(=O)c3ccccc3F)c3ccccc23)sc2c1CCC2	i	nt	nt	i	nt	nt
COc1cccc(/C=N/NC(=O)c2cc3c(OC)ccc(OC)c3[nH]2)c1O	i	10%	?	?	26µM*	-5%
